Only some compounds are listed: those with a hit (about 4.5% of all), similar ones and a draw of the others.
PfHsp40 yeast – compounds rescuing yeast from Plasmodium falciparum HSP40 toxicity; S. cerevisiae expressing PfHsp40, growth rescue, ATP luminescence; growth rescue, % at 12.5 µM; 340,000 compounds, 0.68% hits; AID 504582; in the data active = growth rescue above about 28%, passing the limit was not always enough;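 note: yeast W303a lacking pdr1 and pdr3 grown in galactose medium; growth measured after three days at 30 °C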
PrPC TRFRET – cell surface PrPC inhibition, primary TR-FRET screen; inhibition, % at 13.8 µM; P04156; 370,000 compounds, 0.43% hits; TR-FRET read-out; in the data active = inhibition above about 24%; note: 0% = median of the test wells and 100% = reference compound wells
PrP UTR inh – suppresses PrP 5' UTR mRNA reporter expression; cell-based PrP 5' UTR mRNA reporter, plate reader; inhibition, % (no concentration beside the values); 340,000 compounds, 0.35% hits; in the data active = inhibition above about 52%; note: 0 = median of the neutral control wells
FBA Mtb inh – inhibitors of M. tuberculosis fructose-bisphosphate aldolase. AID 588726. purified M. tuberculosis FBA, fluorescence read-out. 360,000 compounds, 2.3% hits. P9WQA3. inhibition, % at 1 µM; in the data active = inhibition above about 27%;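 note: 0% = vehicle and 100% = reference inhibitor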
Target sequence (P9WQA3 whole entry, looked up): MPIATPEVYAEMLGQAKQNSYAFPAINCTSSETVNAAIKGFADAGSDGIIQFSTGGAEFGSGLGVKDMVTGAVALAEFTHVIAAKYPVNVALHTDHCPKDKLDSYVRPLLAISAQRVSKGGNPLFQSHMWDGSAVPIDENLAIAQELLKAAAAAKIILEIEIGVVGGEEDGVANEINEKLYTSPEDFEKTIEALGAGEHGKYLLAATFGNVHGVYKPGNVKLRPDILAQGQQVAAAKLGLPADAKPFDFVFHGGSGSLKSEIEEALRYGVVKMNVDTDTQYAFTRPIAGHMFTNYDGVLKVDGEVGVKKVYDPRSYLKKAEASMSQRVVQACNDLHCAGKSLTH
BJeLR lethal – kills HRASV12-expressing BJeLR cells. BJeLR (HRASV12) viability, CellTiter-Glo ATP luminescence, 48 h. inhibition, % (concentration not given with the values). 300,000 compounds, 0.17% hits. AID 1554; in the data active = inhibition above about 50%
GDH-TPI inh – inhibits GDH-TPI coupling enzymes, artifact for Mtb FBA screen; 360,000 compounds, 1.2% hits; inhibition, % at 4.8 µM; GDH-TPI coupled enzyme counterscreen, NADH absorbance; AID 588335; in the data active = inhibition above about 30%;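 note: 0% = DMSO wells and 100% = wells lacking the enzyme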
An asterisk follows results filed as active; . = no result given; + = active, no number.

SMILES | PfHsp40 yeast | PrPC TRFRET | PrP UTR inh | FBA Mtb inh | BJeLR lethal | GDH-TPI inh
Cc1cc(=O)oc2cc(NC(=O)c3ccccc3C(=O)O)ccc12 | -0.3 | 8.3 | -18.4 | + | 1.4 | 19.0
Cc1nn(CCC(N)=S)c2nc(-c3cccs3)cc(C(F)(F)F)c12 | 222.6* | -9.2 | -18.6 | 11.9 | -4.6 | 13.5
Cc1nc2ccc(C(C(F)(F)F)(C(F)(F)F)C(F)(F)F)cc2[nH]1 | 241.2* | 10.1 | -57.5 | -3.2 | 19.8 | -3.8
COC(=O)C(C)Oc1ccc2c3c(c(=O)oc2c1)CCCCC3 (centres undefined) | -0.2 | 6.3 | -26.6 | 145.6* | 14.7 | 30.1
COC(=O)CSc1nnc(-c2ccc(OC)cc2OC)o1 | 0.1 | 1.6 | -2.4 | 0.9 | -4.9 | 3.3
O=C(Nc1ccc2nc(-c3ccccc3)oc2c1)c1ccco1 | 0.4 | 11.1 | -59.0 | 2.8 | -7.6 | 54.5*
Cc1ccc(S(=O)(=O)N2[C@@H](CO)CO[C@H]2CC(=O)c2ccccc2)cc1 | . | 2.6 | . | . | . | .
Clc1ccccc1CN1CCN(/N=C/C=C/c2ccco2)CC1 | 0.1 | 5.2 | -43.1 | -0.9 | 6.5 | 41.5*
O=c1[nH]c(=S)n(-c2ccc(Br)cc2)c(O)c1C=Nc1ccc(N2CCOCC2)cc1 | -0.9 | -0.7 | -30.8 | -3.1 | 13.2 | 15.7
CCOC(=O)[C@@]12CCC3=C1N(CCC3)C(=O)[C@H](CC(=O)NCc1ccc(C)o1)C2 | . | -2.0 | . | . | . | .
COc1ccc(CCNC(=O)Cn2ncc3c2-c2cc(C)ccc2OC3)cc1 | . | -3.7 | . | . | . | .
O=C(O)c1cc2ccc3cccc4ccc(c1)c2c34 | 0.2 | -0.2 | -29.4 | 167.9* | -3.6 | 27.0
COc1ccc(-c2cc3ccc(O)cc3oc2=O)cc1OC | 0.3 | -19.3 | -23.0 | 118.8* | 7.8 | 7.6
Cc1ccc(N(CC(=O)N/N=C/c2cc(C)n(-c3ccccc3)c2C)S(C)(=O)=O)c(C)c1 | 0.1 | -5.6 | -10.0 | -0.6 | -3.6 | -1.3
CN1CCN(CCCNC(=O)c2ccc3c(c2)N(Cc2ccccc2)CCS3)CC1 | -0.8 | 4.7 | -15.2 | 189.6* | -6.1 | 8.9
Cc1[nH]nc(SCC(=O)N2CCCCCC2)c1[N+](=O)[O-] | 49.1* | -8.3 | -20.5 | -0.8 | -15.8 | 11.0
CC(C)CN1C(=O)C[C@@]2(C(=O)N(C)c3ccc(NS(=O)(=O)C4CC4)cc32)C1c1ccccc1 (some centres undefined) | . | -4.6 | . | . | . | .
O=C(NNC(=O)c1cccc2ccccc12)c1ccccc1O | 29.0* | -2.2 | -7.3 | 6.2 | 2.7 | 9.5
Cc1ccc(CNC(=O)C2CCCN(S(=O)(=O)c3c(C)noc3/C=C/N(C)C)C2)cc1 (centres undefined) | 0.0 | -2.3 | -13.9 | 2.1 | 6.9 | 51.6*
CN(C)c1ccc(NC(=O)Nc2ccc3c(c2)c(=O)n(C)n3-c2ccccc2)cc1 | . | 2.2 | . | 0.9 | . | -0.9
Cc1ccc(NNC(=O)C(O)(c2cccc(C(F)(F)F)c2)c2cccc(C(F)(F)F)c2)cc1 | 0.6 | 24.1 | -26.1 | -2.3 | 3.5 | 2.3
O=C(N/N=C/c1ccc2c(c1)OCO2)c1cccs1 | 0.1 | 1.8 | -104.6 | -2.0 | 3.7 | 34.6*
COC(=O)[C@]12C[C@H](CC(=O)NCC3CCCCC3)C(=O)N(Cc3ccco3)C1=C[C@H](C1CCCC1)O[C@@H]2C | . | -3.0 | . | . | . | .
O=c1c2ccccc2nc2n1CCCCN2 | 0.5 | -1.6 | -25.4 | 68.4* | 1.6 | 2.6
FC(F)(F)c1ccccc1Cn1ccc2ccc(-c3ccc4ccn(Cc5ccccc5)c4c3)cc21 | . | -5.8 | . | . | . | .
SMILES | PfHsp40 yeast | PrPC TRFRET | PrP UTR inh | FBA Mtb inh | BJeLR lethal | GDH-TPI inh
N#Cc1cc(C#N)c(N2CCN(c3ccccn3)CC2)nc1N | 0.9 | -6.3 | -17.1 | 0.2 | -5.4 | 32.2*
COc1cc(/C=N/NC(=O)c2cc3c(ccc4ccccc43)o2)cc(OC)c1O | 1.4 | -5.2 | -15.2 | 5.2 | 0.8 | 49.0*
CC(=O)c1cc2cc(O)ccc2o1 | 0.4 | 6.5 | -17.6 | + | 0.9 | 17.4
COc1ccc(C(=O)O[C@@H]2CCC[C@@]3(C(=O)N(Cc4ccccc4)c4ccccc43)[C@H]2NC(=O)CCc2ccccc2)cc1OC | . | 12.9 | . | . | . | .
CCOc1ccc(CC(=O)Nc2nccs2)cc1OCC | 37.9* | -6.1 | -19.9 | -1.4 | 3.3 | -3.7
COCCOC(=O)N(C)C[C@@H]1OCCCC[C@H](C)Oc2ccc(NC(=O)Nc3ccccc3)cc2C(=O)N([C@@H](C)CO)C[C@H]1C | . | 0.8 | . | . | . | .
COP(=O)(O)C(C)NC(=O)OCc1ccccc1 (centres undefined) | . | 9.3 | . | . | . | .
COc1ccc(-c2cc(-c3ccccc3)n[nH]2)c(O)c1 | 80.3* | -0.1 | -62.5 | -3.3 | -1.4 | 0.0
CCOc1cc(C2C(C(=O)c3ccc(C)o3)=C(O)C(=O)N2CCc2ccccc2)ccc1O (centres undefined) | 76.8* | -7.5 | -20.0 | 2.4 | 8.4 | 9.8
Cc1ccc(O)c(-c2cc(-c3cccc(Br)c3)n[nH]2)c1 | 119.3* | -0.8 | -59.2 | -1.3 | -8.4 | -11.0
C=CCn1c(-c2ccc(OC)cc2)csc1=Nc1c(C)n(C)n(-c2ccccc2)c1=O | -0.8 | -3.5 | -24.6 | -1.3 | 3.4 | -2.0
CC1CCc2c(sc(NC(=O)CSc3nnc(-c4ccccc4)o3)c2C#N)C1 (centres undefined) | -0.1 | 7.1 | -4.0 | 1.8 | -8.0 | 8.7
Cn1c(O)c(/C=N/N2CCOCC2)c(=O)n(-c2ccccc2)c1=S | -0.4 | -1.1 | -3.7 | 0.1 | -3.8 | 35.2*
C=CC[C@@H]1NN2C(=O)[C@@H](CCCC)[C@@H]3c4ccccc4C=NN3[C@@H]2c2ccccc21 | . | 5.4 | . | . | . | .
O=C(NCCCNc1ccc(C(F)(F)F)cc1[N+](=O)[O-])c1ccc(Cl)cc1 | 470.6* | 1.5 | -21.9 | -5.4 | 1.3 | 4.6
O=C(Nc1ccc(-c2nc3ccccc3o2)cc1)c1cc(-n2cnnc2)ccc1Cl | -0.7 | 6.3 | -36.1 | 8.3 | 11.4 | 22.9
CC1(C)CC(c2nc(-c3ccc([N+](=O)[O-])cc3)cs2)CCO1 (centres undefined) | 2.7 | -25.4 | -12.0 | -0.6 | 3.1 | 6.0
O=c1c2cc(Br)ccc2[nH]c(=S)n1-c1ccccc1 | 0.1 | 2.6 | 9.6 | 1.8 | 9.6 | -1.9
COc1ccc(-c2cc(C(=O)N3CCCCC3)c3ccccc3n2)cc1 | 0.8 | 6.5 | -9.1 | 128.0* | 0.1 | 12.2
CC(=O)OC12CCCN(C1)/C(=C/c1cccc(N(C)C)c1)C2 (centres undefined) | . | 1.6 | . | . | . | .
O=c1[nH]c(-[n+]2ccccc2)c(/C=N/N=C(\[O-])c2ccccc2)s1 | 0.7 | -32.7 | -13.7 | -9.6 | 6.8 | 57.0*
C/C(=N\Nc1ccc(Cl)c(C(=O)O)c1)c1cc2ccccc2o1 | -1.0 | -2.5 | -28.4 | -1.0 | 1.9 | 30.9*
Nc1c(C(=O)NCC(O)c2ccccc2)cnn1-c1ccccc1 (centres undefined) | . | 4.0 | . | . | . | .
